Assay results published in PubChem BioAssay (NCI).
The panel holds about 83,000 compounds, 20% with a hit somewhere; the sample as a whole holds those more often.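 Testing used 96-well plates and a 48-hour single-concentration exposure. Example: -40 means 40% of the starting cells died.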 Activity calls are given as the source filed them. How the source made its calls: active means growth percent below 10; inactive means the rest.

Legend:
Assay in all cases: NCI-60 one-dose screen, 48 h (100 = growth as untreated, 0 = no growth, -100 = all killed)
Settings in all cases: 10 µM unless noted
RPMI-8226 leukemia = tested on: RPMI-8226 leukemia
OVCAR-8 ovarian = tested on: OVCAR-8 ovarian
OVCAR-5 ovarian = tested on: OVCAR-5 ovarian
OVCAR-4 ovarian = tested on: OVCAR-4 ovarian
SK-OV-3 ovarian = tested on: SK-OV-3 ovarian
IGROV1 ovarian = tested on: IGROV1 ovarian
OVCAR-3 ovarian = tested on: OVCAR-3 ovarian
HS 578T breast = tested on: HS 578T breast
NCI/ADR-RES ovarian = tested on: NCI/ADR-RES ovarian

Measured: growth

O=C(COc1cccc(/C=C2\COc3ccc(Cl)cc3C2=O)c1)c1ccc(Cl)cc1
active: RPMI-8226 leukemia -11.4%
inactive: OVCAR-8 ovarian 91.7% | OVCAR-5 ovarian 81.1% | OVCAR-4 ovarian 90.5% | SK-OV-3 ovarian 99% | IGROV1 ovarian 38.3% | OVCAR-3 ovarian 87.4% | HS 578T breast 72.3% | NCI/ADR-RES ovarian 84%

CC(=O)O[C@H]1CC[C@]2(C)[C@H]3CC=C4[C@@H]5CC(C)(C)CC[C@]5(C(=O)NCCNCCN)CC[C@@]4(C)[C@]3(C)CC[C@H]2C1(C)C
active: RPMI-8226 leukemia -44.4% | OVCAR-8 ovarian -85.3% | OVCAR-5 ovarian -87.7% | OVCAR-4 ovarian -25% | IGROV1 ovarian -63.9% | OVCAR-3 ovarian -91.4% | NCI/ADR-RES ovarian -86%
inactive: SK-OV-3 ovarian 95.8% | HS 578T breast 80.6%

C[n+]1ccccc1/C=C/c1ccc2cccc(O)c2n1
inactive: RPMI-8226 leukemia 105% | OVCAR-8 ovarian 100% | OVCAR-5 ovarian 51.5% | OVCAR-4 ovarian 112% | SK-OV-3 ovarian 39.1% | IGROV1 ovarian 105% | OVCAR-3 ovarian 112% | HS 578T breast 108% | NCI/ADR-RES ovarian 109%

Cc1nc(/N=C(\N)NC(=O)Nc2cccc([N+](=O)[O-])c2)sc1C
inactive: RPMI-8226 leukemia 74.3% | OVCAR-8 ovarian 100% | OVCAR-5 ovarian 91.5% | OVCAR-4 ovarian 88.6% | SK-OV-3 ovarian 101% | IGROV1 ovarian 76.1% | OVCAR-3 ovarian 95.9% | HS 578T breast 74.5% | NCI/ADR-RES ovarian 46.2%

Cn1c(O)c(N=NC(=O)c2cc(-c3ccccc3)on2)c2ccccc21
inactive: RPMI-8226 leukemia 115% | OVCAR-8 ovarian 104% | OVCAR-5 ovarian 102% | OVCAR-4 ovarian 95.7% | SK-OV-3 ovarian 108% | IGROV1 ovarian 102% | OVCAR-3 ovarian 115% | HS 578T breast 96.2% | NCI/ADR-RES ovarian 94.9%

COc1cc(CNc2oc(-c3ccccc3)c(-c3ccccc3)c2C#N)cc(CN2CCN(C)CC2)c1O
inactive: OVCAR-8 ovarian 94.5% | OVCAR-5 ovarian 63.8% | OVCAR-4 ovarian 55% | SK-OV-3 ovarian 95.9% | IGROV1 ovarian 71.2% | OVCAR-3 ovarian 80.2% | HS 578T breast 70.5% | NCI/ADR-RES ovarian 75.3%
active: RPMI-8226 leukemia 2.73%

Cc1c(/C=C/[N+](=O)[O-])ccc2c1[nH]c1ccccc12
inactive: OVCAR-8 ovarian 94.1% | OVCAR-5 ovarian 106% | OVCAR-4 ovarian 116% | SK-OV-3 ovarian 114% | IGROV1 ovarian 101% | OVCAR-3 ovarian 123% | HS 578T breast 104% | NCI/ADR-RES ovarian 108%
active: RPMI-8226 leukemia -15%

O=C1CC(=NCC(=O)n2c(-c3ccccc3)nc3ccccc32)NN1
inactive: RPMI-8226 leukemia 104% | OVCAR-8 ovarian 102% | OVCAR-5 ovarian 99.9% | OVCAR-4 ovarian 97.5% | SK-OV-3 ovarian 84.8% | IGROV1 ovarian 77.2% | OVCAR-3 ovarian 103% | HS 578T breast 103% | NCI/ADR-RES ovarian 99.5%

CSc1nc(-c2cccc(NC(=O)CCl)c2)c(C#N)c(=O)n1C
active: RPMI-8226 leukemia -18.3% | IGROV1 ovarian -64.5% | OVCAR-3 ovarian 8.91%
inactive: OVCAR-8 ovarian 72.6% | OVCAR-5 ovarian 26.7% | OVCAR-4 ovarian 12.5% | SK-OV-3 ovarian 109% | HS 578T breast 88.1% | NCI/ADR-RES ovarian 75.8%

N#CCCN=Nc1c(O)[nH]c2ccc([N+](=O)[O-])cc12
inactive: RPMI-8226 leukemia 105% | OVCAR-8 ovarian 102% | OVCAR-5 ovarian 97% | OVCAR-4 ovarian 105% | SK-OV-3 ovarian 86% | IGROV1 ovarian 99.6% | OVCAR-3 ovarian 103% | HS 578T breast 103% | NCI/ADR-RES ovarian 104%

CC(=O)O[C@H]1CC[C@]2(C)[C@H]3CC=C4[C@@H]5CC(C)(C)CC[C@]5(C(=O)NCCNCCNCCN)CC[C@@]4(C)[C@]3(C)CC[C@H]2C1(C)C
inactive: OVCAR-5 ovarian 10% | OVCAR-4 ovarian 34.9% | SK-OV-3 ovarian 101% | IGROV1 ovarian 46.9% | HS 578T breast 92.2% | NCI/ADR-RES ovarian 74.6%
active: RPMI-8226 leukemia -23.7% | OVCAR-8 ovarian -0.659% | OVCAR-3 ovarian -30.6%

CCCN1CCN(c2ccc3nc(-c4ccc5nc(-c6ccc(OCC)cc6)[nH]c5c4)[nH]c3c2)CC1
inactive: OVCAR-5 ovarian 62% | SK-OV-3 ovarian 67.7% | IGROV1 ovarian 52.1% | HS 578T breast 70.4% | NCI/ADR-RES ovarian 41.7%
active: RPMI-8226 leukemia -38.8% | OVCAR-8 ovarian 0.816% | OVCAR-4 ovarian -34.6% | OVCAR-3 ovarian -83.5%

O=S(=O)(Nc1ccc(I)cc1F)c1ccc(-c2cnc(C3CC3)o2)cc1
inactive: RPMI-8226 leukemia 71.1% | OVCAR-8 ovarian 70% | OVCAR-5 ovarian 88.2% | OVCAR-4 ovarian 60.5% | SK-OV-3 ovarian 71.5% | IGROV1 ovarian 45.4% | OVCAR-3 ovarian 16.1% | HS 578T breast 35.2% | NCI/ADR-RES ovarian 28%

COc1cccc(-c2nc3sccn3c2-c2ccnc(NCCCNS(=O)(=O)c3cccc(F)c3)c2)c1
active: RPMI-8226 leukemia -19.9% | NCI/ADR-RES ovarian 4.88%
inactive: OVCAR-8 ovarian 14.4% | OVCAR-5 ovarian 59.4% | OVCAR-4 ovarian 20.2% | SK-OV-3 ovarian 54.3% | IGROV1 ovarian 27.7% | OVCAR-3 ovarian 39.6% | HS 578T breast 57.7%

COc1cc(C=Nc2oc(-c3ccccc3)c(-c3ccccc3)c2C#N)cc(CN2CCCCC2)c1O
inactive: RPMI-8226 leukemia 100% | OVCAR-8 ovarian 105% | OVCAR-5 ovarian 97% | OVCAR-4 ovarian 91.6% | SK-OV-3 ovarian 116% | IGROV1 ovarian 99.6% | OVCAR-3 ovarian 110% | HS 578T breast 95.9% | NCI/ADR-RES ovarian 95.7%

CSc1nc(Nc2cccc(NC(=O)/C(C#N)=C/c3c(Cl)cccc3Cl)c2)c(C#N)c(-c2cccc([N+](=O)[O-])c2)n1
inactive: RPMI-8226 leukemia 26.8% | OVCAR-8 ovarian 53.6% | OVCAR-5 ovarian 67.5% | OVCAR-4 ovarian 49.7% | SK-OV-3 ovarian 99.2% | IGROV1 ovarian 29.2% | OVCAR-3 ovarian 31% | HS 578T breast 66.9% | NCI/ADR-RES ovarian 60.5%

C=CC(=O)Nc1cccc(-c2nc(SC)nc(Nc3ccccc3OC)c2C#N)c1
inactive: RPMI-8226 leukemia 29.7% | OVCAR-8 ovarian 34.5% | OVCAR-5 ovarian 42.9% | SK-OV-3 ovarian 91.8% | IGROV1 ovarian 69.3% | OVCAR-3 ovarian 23.4% | HS 578T breast 16.8% | NCI/ADR-RES ovarian 29.3%
active: OVCAR-4 ovarian -26.4%

COc1ccc(-c2cc(C(=O)N=Nc3c(O)[nH]c4ccc(Br)cc34)no2)cc1
inactive: RPMI-8226 leukemia 107% | OVCAR-8 ovarian 99.8% | OVCAR-5 ovarian 99.8% | OVCAR-4 ovarian 103% | SK-OV-3 ovarian 95.2% | IGROV1 ovarian 100% | OVCAR-3 ovarian 108% | HS 578T breast 95.7% | NCI/ADR-RES ovarian 97.4%

COc1cccc(-c2nn(C(C)(C)C)cc2-c2ccnc(NCCCNS(=O)(=O)c3ccc(C)cc3)c2)c1
inactive: RPMI-8226 leukemia 99.3% | OVCAR-8 ovarian 103% | OVCAR-5 ovarian 105% | OVCAR-4 ovarian 103% | SK-OV-3 ovarian 113% | IGROV1 ovarian 111% | OVCAR-3 ovarian 122% | HS 578T breast 103% | NCI/ADR-RES ovarian 98.4%

COc1ccc(/C=C/C(=O)c2ccc(O)c(CN3CCN(c4cc5c(cc4F)c(=O)c(C(=O)O)cn5C4CC4)CC3)c2)cc1
active: RPMI-8226 leukemia -3.49%
inactive: OVCAR-8 ovarian 13.2% | OVCAR-5 ovarian 47.5% | OVCAR-4 ovarian 88.1% | SK-OV-3 ovarian 46.5% | IGROV1 ovarian 33.8% | OVCAR-3 ovarian 19.1% | HS 578T breast 35.4% | NCI/ADR-RES ovarian 43.1%

COc1ccc(/C=C(\C#N)C(=O)Nc2cccc(Nc3nc(SC)nc(-c4cccc([N+](=O)[O-])c4)c3C#N)c2)cc1OC
inactive: RPMI-8226 leukemia 83.8% | OVCAR-8 ovarian 102% | OVCAR-5 ovarian 96.6% | OVCAR-4 ovarian 91.1% | SK-OV-3 ovarian 99% | IGROV1 ovarian 74.7% | OVCAR-3 ovarian 112% | HS 578T breast 104% | NCI/ADR-RES ovarian 104%

O=C(/C=C/c1cccc([N+](=O)[O-])c1)c1ccc(O)c(CN2CCN(c3cc4c(cc3F)c(=O)c(C(=O)O)cn4C3CC3)CC2)c1
active: RPMI-8226 leukemia -25.6% | OVCAR-3 ovarian 7.92%
inactive: OVCAR-8 ovarian 27.4% | OVCAR-5 ovarian 12.4% | OVCAR-4 ovarian 37.4% | SK-OV-3 ovarian 72.9% | IGROV1 ovarian 28.8% | HS 578T breast 51.9% | NCI/ADR-RES ovarian 10.7%

COc1ccc(CCNc2nc(SC)nc(-c3cccc([N+](=O)[O-])c3)c2C#N)cc1OC
active: OVCAR-4 ovarian 5.9%
inactive: RPMI-8226 leukemia 82.6% | OVCAR-8 ovarian 61.6% | SK-OV-3 ovarian 72.7% | IGROV1 ovarian 95.4% | OVCAR-3 ovarian 102% | HS 578T breast 68.3% | NCI/ADR-RES ovarian 68.4%

COc1cc2nc(N3CCCC3)nc(NCc3ccccc3)c2cc1OC
inactive: RPMI-8226 leukemia 12.7% | OVCAR-8 ovarian 78.9% | OVCAR-4 ovarian 57.2% | SK-OV-3 ovarian 96% | IGROV1 ovarian 90.4% | OVCAR-3 ovarian 68.1% | HS 578T breast 73.7% | NCI/ADR-RES ovarian 72.4%

COc1ccc(-c2cc(NC(=O)Nc3ccc4ncsc4c3)no2)cc1
inactive: RPMI-8226 leukemia 92.6% | OVCAR-8 ovarian 102% | OVCAR-5 ovarian 98.6% | OVCAR-4 ovarian 96.2% | SK-OV-3 ovarian 118% | OVCAR-3 ovarian 114% | HS 578T breast 93.3% | NCI/ADR-RES ovarian 106%

Nc1nc2ncc(CCNc3ccc(C(=O)O)cc3)nc2c(=O)[nH]1
inactive: RPMI-8226 leukemia 99.4% | OVCAR-8 ovarian 108% | OVCAR-5 ovarian 103% | OVCAR-4 ovarian 127% | SK-OV-3 ovarian 115% | IGROV1 ovarian 113% | OVCAR-3 ovarian 128% | HS 578T breast 117% | NCI/ADR-RES ovarian 115%
